Assay results from PubChem BioAssay AID492997 (Johns Hopkins Ion Channel Center, 2010).
Out of some 4,900 compounds screened, about 2,000 (41%) were called active.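 How the source made its calls: active means thallium signal drop beyond 5 SD of the untreated control mean, on both duplicate plates; inactive means the rest.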 So high a share suggests a set chosen from earlier hits. The list is a sample of the results.

Assay: thallium flux in non-induced HEK293 cells, confirmation, counter-screen for KCNK9 inhibitor project, cell-based, second counter screen, non-induced KCNK9-HEK293 (AID 492997);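 on inhibition: plate controls were buffer only IC0 wells for no effect and SID17386958 at its maximal inhibitory level for full effect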
Conditions: non-induced KCNK9-HEK293, FluxOR thallium flux, at 10 µM; active compounds read high

| Structure (SMILES) | inhibition |
| --- | --- |
| O=C(/C=C/NNC(=O)c1cccc(Br)c1)c1ccccc1 | 50% (active) |
| CCCCn1ccnc1C(=O)c1cccc(S(=O)(=O)N2c3ccccc3CC2C)c1 (stereo unspecified) | 46.5% (active) |
| C=CCc1cc(S(=O)(=O)c2ccc(O)c(CC=C)c2)ccc1O | 26% (active) |
| Cc1ccc(C(=O)c2c(NC(=O)c3ccccc3)sc(C)c2C)cc1 | inactive |
| Cc1ccccc1CSCCNC(=O)c1ccc(N(C)S(=O)(=O)c2ccccc2)cc1 | inactive |
| O=C(COC(=O)/C(=C/c1cccs1)c1cccs1)NCc1ccccc1Cl | 31% (active) |
| CCN(C(=O)COc1ccc(C(=O)c2ccccc2)cc1)c1ccccc1 | 29% (active) |
| Cc1cccc(N2CCN(C(=O)c3cccc(S(=O)(=O)N4CCc5ccccc5C4)c3)CC2C)c1 (stereo unspecified) | inactive |
| CCC1(C)Cc2c(sc3[nH]c(=S)n(Cc4ccccc4)c(=O)c23)CO1 (stereo unspecified) | inactive |
| Cc1ccc(C(=O)c2c(NC(=O)c3ccncc3)sc3c2CCCC3)cc1 | inactive |
| COc1ccc(C(=O)C2CCCN(C(=O)c3ccc(OC)o3)C2)c(C)c1 (stereo unspecified) | inactive |
| COCCNc1cc(-c2ccccc2)nc2cc(-c3cccc(F)c3)nn12 | 30% (active) |
| COc1ccc(C2CC(c3cccs3)=NN2c2ccccc2)cc1 (stereo unspecified) | 34% (active) |
| CCOc1cccc(OCCCOc2cccc3cccnc23)c1 | inactive |
| CCOC(=O)CSc1nc2c(sc(=S)n2CCc2ccccc2)c(=O)n1Cc1ccco1 | 35.5% (active) |
| CCCN1C(=O)C(Cc2nc3ccccc3c(=O)n2-c2ccccc2)c2cc(C)ccc21 (stereo unspecified) | 37.5% (active) |
| COc1ccc(-c2nc(CCNC(=O)c3ccc(Br)o3)cs2)cc1 | inactive |
| CN(C)c1ccc(C(CNC(=O)c2ccc(F)cc2)c2c[nH]c3ccccc23)cc1 (stereo unspecified) | 39% (active) |
| CCC(C)(C)n1nnnc1C(c1cccs1)N1CCN(c2nc3ccccc3s2)CC1 (stereo unspecified) | 34.5% (active) |
| C[C@@]12C(=O)N(c3cccc(Br)c3)C(=O)N1[C@H](c1ccc(Cl)cc1)[C@@H]1C(=O)N(C3CCCCC3)C(=O)[C@@H]12 | inactive |
| O=C(COC(=O)c1ccccc1)Nc1ccccc1Sc1ccccc1 | 34.5% (active) |
| CCCCCCCCCCOC(=O)Cn1c(COc2ccc(C)cc2)[n+](C)c2ccccc21 | inactive |
| COC(=O)c1sc(-c2ccc(C(C)(C)C)cc2)cc1NC(=O)/C=C/C(=O)O | inactive |
| Fc1ccc(Cn2nnnc2C(c2cccs2)N2CCCCCC2)cc1 (stereo unspecified) | 30.5% (active) |
| COc1ccc(/C=C2\CCc3ccccc3C2=O)c(OC)c1OC | inactive |
| CCOC(=O)N/N=C/c1cn(Cc2ccccc2Cl)c2ccccc12 | 25.5% (active) |
